Source: PubChem BioAssay
Calls of active or inactive are those of the source. Unless noted, how the calls were made is not given here.

What was measured:
[1] = test system: Wnt5a (protein binding on small-molecule microarray); experiment: Wnt5a binders on small-molecule microarray, primary screen, biophysical, 635/667 nm fluorescence (AID 1142); details: 635 nm fluorescence, higher = more signal;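 further: fluorescence read at 667 nm with signal to noise per printed feature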
[2] = cell viability in Huh7 cells, primary screen, cytotoxicity control for HCV replication inhibitor project, CellTiter-Glo luminescence, basal, 48 h (AID 1143); details: Huh7 HCV replicon, CellTiter-Glo luminescence, 48 h, higher = more signal, called active from +8 up or from −8 down unless noted;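 further: Huh7 hepatoma cells carrying a hepatitis C replication reporter with no stimulus; test concentration not given here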
[3] = P. aeruginosa biofilm formation inhibitors, primary screen, PAO1 strain, BacTiter-Glo luminescence, LB-PBS (AID 1144); details: 12 h, higher = more signal
[4] = CREB reporter modulators without forskolin, primary screen, cell-based, PC12, CRE-LacZ reporter, unstimulated (AID 1145); details: no forskolin, luminescence, 4.5 h; higher = more signal, called active from +8 up or from −8 down unless noted
[5] = CREB reporter modulators under forskolin, primary screen, cell-based, PC12, CRE-LacZ reporter, forskolin-stimulated (AID 1146); details: luminescence, 4.5 h; higher = more signal, called active from +8 up or from −8 down unless noted;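 further: PC12 cells with 6xCRE LacZ reporter stimulated by forskolin 10 µM; beta-galactosidase reporter signal reflecting CREB driven transcription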
[6] = molecular target: Streptavidin (Streptomyces avidinii) (UniProt P22629); experiment: streptavidin binders on small-molecule microarray, primary screen, artefact control for SMM compound annotation, biophysical, 635/667 nm fluorescence (AID 1147); details: streptavidin binding, higher = more signal;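 further: signal reflects streptavidin binding to arrayed compounds as a control protein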
[7] = small-molecule binders of probe aInhba, primary screen, biochemical, small-molecule microarray, 635/667 nm fluorescence (AID 1148); details: higher = more signal; small-molecule microarray, probe aInhba, fluorescence unless noted;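 further: score merges 667nm spot fluorescence with signal-to-noise for antibody binding to printed compounds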
Torsin-1A (Homo sapiens) [8] = molecular target: Torsin-1A (Homo sapiens) (UniProt O14656); experiment: torsin A binders from cell lysate, primary screen, small-molecule microarray, wild-type, 635/667 nm (AID 1149); details: COS7 hTOR1A-WT lysate, 635 nm fluorescence, higher = more signal
Torsin-1A (Homo sapiens) [9] = molecular target: Torsin-1A (Homo sapiens) (UniProt O14656); experiment: small-molecule binders of mutant TOR1A in lysate, primary screen, cell lysate, small-molecule microarray, COS7 lysate, 635/667 nm fluorescence (AID 1150); details: COS7 hTOR1A mutant lysate, 635 nm fluorescence, higher = more signal;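 further: score pools 667 nm emission and signal to noise measuring lysate protein binding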
[10] = test system: Sonic hedgehog protein (Shh); experiment: small-molecule binders of Shh protein, primary screen, biochemical, small-molecule microarray, 635/667 nm fluorescence (AID 1151); details: small-molecule microarray binding, 635 nm fluorescence; higher = more signal;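 further: Shh protein binding to compounds spotted on small-molecule microarray slides; score combines spot fluorescence intensity with signal-to-noise across triplicate slides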
[11] = E. coli DRC41 culture turbidity changes, primary screen, E. coli filamentation inducer project, strain DRC41, OD650, 48 h (AID 1152);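 further: E. coli MC1000 strain DRC41 lacking acrAB efflux pump and sulA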; details: E. coli DRC41 (acrAB sulA); higher = more signal, called active from +8 up or from −8 down unless noted
[12] = small-molecule binders of probe aLefty1, primary screen, biochemical, small-molecule microarray, 635/667 nm fluorescence (AID 1153); details: higher = more signal; small-molecule microarray, probe aLefty1, fluorescence unless noted;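 further: score merges spot fluorescence with signal-to-noise ratio from the scanned slide images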
[13] = PSAC antagonists in infected red cells, primary screen, cell-based, P. falciparum Indochina, OD700, 1 h (AID 1154); details: P. falciparum Indochina infected RBC osmotic lysis; higher = more signal, called active from +8 up or from −8 down unless noted
[14] = PSAC antagonists in infected red cells, primary screen, cell-based, P. falciparum Indochina, OD700, 2 h (AID 1155);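 further: lysis reports solute entry through the parasite surface anion channel PSAC; channel blockers reduce lysis of infected cells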; details: P. falciparum Indochina infected erythrocytes, osmotic lysis OD700; higher = more signal, called active from +8 up or from −8 down unless noted
[15] = osmotic lysis modulators in infected erythrocytes, primary screen, PSAC antagonist project, cell-based, P. falciparum Indochina, OD700, 3 h (AID 1156); details: higher = more signal, called active from +8 up or from −8 down unless noted
[16] = PSAC antagonists in infected red cells, primary screen, cell-based, P. falciparum Indochina, OD700, 18 h (AID 1157); details: P. falciparum Indochina infected erythrocytes, osmotic lysis OD700, 18 h; higher = more signal, called active from +8 up or from −8 down unless noted
[17] = modulators of S6 phosphorylation in cells, primary screen, cell-based, A549, cytoblot, luminescence, serum-stimulated (AID 1158); details: A549 phospho-S6 cytoblot, 5 h, higher = more signal;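 further: serum-stimulated A549 lung adenocarcinoma cells; signal is phosphorylated S6 detected by cytoblot immunostaining with HRP secondary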
[18] = molecular target: NADPH oxidase 2 (Homo sapiens) (UniProt P04839); experiment: NOX2-dependent H2O2 signal modulators, primary screen, NOX inhibitor project, cell-based, HEK293-NOX2, PMA-stimulated, Amplex Red fluorescence (AID 1159); details: 45 min; higher = more signal, called active from +8 up or from −8 down unless noted; further: test concentration not given here
[19] = molecular target: NADPH oxidase 4 (Homo sapiens) (UniProt Q9NPH5); experiment: NOX4-dependent H2O2 signal modulators, primary screen, NOX inhibitor project, cell-based, HEK293-NOX4, tetracycline-induced, Amplex Red fluorescence (AID 1160); details: 45 min; higher = more signal, called active from +8 up or from −8 down unless noted
[20] = molecular target: NADPH oxidase 5 (Homo sapiens) (UniProt Q96PH1); experiment: NOX5-dependent H2O2 signal modulators, primary screen, NOX inhibitor project, cell-based, HEK293-NOX5, Amplex Red fluorescence (AID 1161); details: HEK293-NOX5, ionomycin, 45 min, higher = more signal
NADPH oxidase 5 (Homo sapiens), sequence (Q96PH1 whole entry, looked up): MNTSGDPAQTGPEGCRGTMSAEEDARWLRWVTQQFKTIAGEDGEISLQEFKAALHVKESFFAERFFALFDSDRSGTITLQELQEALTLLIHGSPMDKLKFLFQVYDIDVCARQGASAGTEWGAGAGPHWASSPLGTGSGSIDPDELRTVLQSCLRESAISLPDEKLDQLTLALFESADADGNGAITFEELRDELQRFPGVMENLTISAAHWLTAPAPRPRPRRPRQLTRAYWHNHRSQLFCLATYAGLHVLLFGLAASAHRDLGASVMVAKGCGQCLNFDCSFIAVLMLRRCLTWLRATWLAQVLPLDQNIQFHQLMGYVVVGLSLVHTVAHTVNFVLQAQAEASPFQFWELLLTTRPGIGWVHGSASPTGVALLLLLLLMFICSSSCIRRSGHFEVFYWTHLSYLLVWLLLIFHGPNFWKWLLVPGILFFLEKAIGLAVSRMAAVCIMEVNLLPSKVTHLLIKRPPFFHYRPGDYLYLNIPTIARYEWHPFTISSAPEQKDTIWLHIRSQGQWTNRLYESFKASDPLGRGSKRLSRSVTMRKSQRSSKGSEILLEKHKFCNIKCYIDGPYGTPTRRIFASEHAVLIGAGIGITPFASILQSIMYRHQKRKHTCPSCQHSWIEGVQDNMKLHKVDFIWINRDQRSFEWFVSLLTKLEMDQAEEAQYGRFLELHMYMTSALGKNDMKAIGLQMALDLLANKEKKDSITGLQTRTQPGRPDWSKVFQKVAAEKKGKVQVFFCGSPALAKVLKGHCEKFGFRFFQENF

Streptavidin (Streptomyces avidinii), sequence (P22629 whole entry, looked up): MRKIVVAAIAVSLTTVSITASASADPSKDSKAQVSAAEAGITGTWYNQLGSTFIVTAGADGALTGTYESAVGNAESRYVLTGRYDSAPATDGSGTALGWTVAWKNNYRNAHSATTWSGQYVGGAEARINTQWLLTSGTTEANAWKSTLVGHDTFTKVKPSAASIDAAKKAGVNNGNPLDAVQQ
Torsin-1A (Homo sapiens), sequence (O14656 whole entry, looked up): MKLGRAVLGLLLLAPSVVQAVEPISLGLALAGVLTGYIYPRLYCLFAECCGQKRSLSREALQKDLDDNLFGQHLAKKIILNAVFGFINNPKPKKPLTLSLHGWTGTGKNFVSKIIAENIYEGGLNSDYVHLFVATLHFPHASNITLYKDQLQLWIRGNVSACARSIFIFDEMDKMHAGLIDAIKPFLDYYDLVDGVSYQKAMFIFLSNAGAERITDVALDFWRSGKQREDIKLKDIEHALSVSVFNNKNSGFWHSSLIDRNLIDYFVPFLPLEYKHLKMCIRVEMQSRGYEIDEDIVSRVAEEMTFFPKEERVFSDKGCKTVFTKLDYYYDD
NADPH oxidase 2 (Homo sapiens), sequence (P04839 whole entry, looked up): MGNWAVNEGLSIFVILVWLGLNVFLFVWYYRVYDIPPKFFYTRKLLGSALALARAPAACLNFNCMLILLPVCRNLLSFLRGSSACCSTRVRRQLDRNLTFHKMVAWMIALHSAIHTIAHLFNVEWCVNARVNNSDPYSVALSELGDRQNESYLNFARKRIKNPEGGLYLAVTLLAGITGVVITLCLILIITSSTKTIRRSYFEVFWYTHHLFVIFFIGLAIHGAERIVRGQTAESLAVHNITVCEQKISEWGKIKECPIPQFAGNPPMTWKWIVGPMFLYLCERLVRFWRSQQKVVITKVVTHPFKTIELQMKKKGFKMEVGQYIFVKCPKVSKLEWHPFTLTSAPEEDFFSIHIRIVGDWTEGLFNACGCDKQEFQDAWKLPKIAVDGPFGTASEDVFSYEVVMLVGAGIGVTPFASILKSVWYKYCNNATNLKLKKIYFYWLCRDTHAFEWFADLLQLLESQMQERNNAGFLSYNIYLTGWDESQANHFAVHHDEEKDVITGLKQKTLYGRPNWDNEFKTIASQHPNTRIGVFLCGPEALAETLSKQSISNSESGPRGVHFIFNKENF
NADPH oxidase 4 (Homo sapiens), sequence (Q9NPH5 whole entry, looked up): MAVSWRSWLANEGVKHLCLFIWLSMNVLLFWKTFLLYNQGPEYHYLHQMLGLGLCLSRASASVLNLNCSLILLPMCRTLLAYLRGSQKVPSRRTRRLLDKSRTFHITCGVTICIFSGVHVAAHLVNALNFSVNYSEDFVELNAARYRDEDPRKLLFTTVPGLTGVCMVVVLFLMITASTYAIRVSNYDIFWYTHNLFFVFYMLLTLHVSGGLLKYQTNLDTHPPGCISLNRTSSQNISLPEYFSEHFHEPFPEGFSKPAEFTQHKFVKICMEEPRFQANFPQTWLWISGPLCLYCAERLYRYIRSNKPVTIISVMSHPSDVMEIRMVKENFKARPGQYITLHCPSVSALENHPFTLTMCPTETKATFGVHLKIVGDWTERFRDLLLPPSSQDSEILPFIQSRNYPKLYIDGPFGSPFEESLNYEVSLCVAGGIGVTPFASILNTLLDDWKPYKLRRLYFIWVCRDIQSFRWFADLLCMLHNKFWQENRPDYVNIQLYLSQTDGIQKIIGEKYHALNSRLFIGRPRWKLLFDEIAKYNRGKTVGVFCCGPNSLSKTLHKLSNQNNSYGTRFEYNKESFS

COC(=O)[C@@]1(Cc2ccccc2)[C@H]2c3cc(C(=O)N(C)C)n(C)c3C[C@H]2CN1C(=O)c1ccccc1
composite z-score [1]: 0.253 | z-score [2]: -0.782 (inactive) | z-score [3]: 0.323 (inactive) | z-score [4]: 0.194 (inactive) | z-score [5]: 0.189 (inactive) | composite z-score [6]: 1.78 | composite z-score [7]: 0.0091 | composite z-score (Torsin-1A (Homo sapiens) [8]): 0.0264 | composite z-score (Torsin-1A (Homo sapiens) [9]): 1.51 | composite z-score [10]: -0.916 | z-score [11]: -0.741 (inactive) | composite z-score [12]: 0.113 | z-score [13]: 1.24 (inactive) | z-score [14]: 0.373 (inactive) | z-score [15]: 0.747 (inactive) | z-score [16]: 0.617 (inactive) | z-score [17]: 0.553 | z-score [18]: 0.294 (inactive) | z-score [19]: -0.0833 (inactive) | z-score [20]: -2.5

COC(=O)[C@@]1(Cc2ccccc2)[C@H]2c3cc(C(=O)N(C)C)[nH]c3C[C@H]2CN1C(=O)c1ccccc1
composite z-score [1]: 0.155 | z-score [2]: -0.167 (inactive) | z-score [3]: -0.0166 (inactive) | z-score [4]: -0.368 (inactive) | z-score [5]: -0.897 (inactive) | composite z-score [6]: -0.033 | composite z-score [7]: -0.147 | composite z-score (Torsin-1A (Homo sapiens) [8]): -0.816 | composite z-score (Torsin-1A (Homo sapiens) [9]): -0.317 | composite z-score [10]: -0.836 | z-score [11]: -1.41 (inactive) | composite z-score [12]: 0.802 | z-score [13]: 1.11 (inactive) | z-score [14]: 0.322 (inactive) | z-score [15]: 0.337 (inactive) | z-score [16]: 0.766 (inactive) | z-score [17]: -0.519 | z-score [18]: 0.434 (inactive) | z-score [19]: 0.0256 (inactive) | z-score [20]: -3.03

CCCC=C(CCC)[C@@H](NP(=O)(c1ccccc1)c1ccccc1)c1ccccc1
composite z-score [1]: -0.0444 | z-score [2]: -0.411 (inactive) | z-score [3]: 0.168 (inactive) | z-score [4]: 0.201 (inactive) | z-score [5]: 0.89 (inactive) | composite z-score [6]: 0.821 | composite z-score [7]: -0.168 | composite z-score (Torsin-1A (Homo sapiens) [8]): 0.364 | composite z-score (Torsin-1A (Homo sapiens) [9]): 0.368 | composite z-score [10]: -0.0623 | z-score [11]: -1.19 (inactive) | composite z-score [12]: 0.547 | z-score [13]: 4.03 (inactive) | z-score [14]: 0.584 (inactive) | z-score [15]: 0.689 (inactive) | z-score [16]: 0.249 (inactive) | z-score [17]: 1.02 | z-score [18]: -1.7 (inactive) | z-score [19]: -0.617 (inactive) | z-score [20]: 0.842

COC(=O)[C@H]1C(=O)c2ccccc2O[C@@](C(=O)OC)(c2ccccc2)[C@@H]1c1ccccc1
composite z-score [1]: 0.107 | z-score [2]: -1.35 (inactive) | z-score [3]: 0.352 (inactive) | z-score [4]: -0.523 (inactive) | z-score [5]: 1.24 (inactive) | composite z-score [6]: -0.37 | composite z-score [7]: 0.177 | composite z-score (Torsin-1A (Homo sapiens) [8]): 0.0049 | composite z-score (Torsin-1A (Homo sapiens) [9]): 0.0856 | composite z-score [10]: 0.0053 | z-score [11]: 0.0473 (inactive) | composite z-score [12]: -0.199 | z-score [13]: 0.251 (inactive) | z-score [14]: -0.528 (inactive) | z-score [15]: -0.591 (inactive) | z-score [16]: -0.56 (inactive) | z-score [17]: -0.651 | z-score [18]: 1.19 (inactive) | z-score [19]: 0.752 (inactive) | z-score [20]: 0.627

COC(=O)NCC=Cc1nc(CCC=CC(=O)O[C@H]2CC3CC(=O)O[C@@H](C=CCC(C)C)C[C@@H]4CC[C@H](C)[C@@H](C[C@@H](OC)C[C@H](C2)O3)O4)co1
composite z-score [1]: -0.335 | z-score [2]: -3.73 (inactive) | z-score [3]: 0.881 (inactive) | z-score [4]: 0.106 (inactive) | z-score [5]: -1.96 (inactive) | composite z-score [6]: -0.875 | composite z-score [7]: -0.159 | composite z-score (Torsin-1A (Homo sapiens) [8]): -0.429 | composite z-score (Torsin-1A (Homo sapiens) [9]): -0.653 | composite z-score [10]: 0.0788 | z-score [11]: -0.0987 (inactive) | composite z-score [12]: -0.213 | z-score [13]: 0.465 (inactive) | z-score [14]: 0.0987 (inactive) | z-score [15]: -0.0546 (inactive) | z-score [16]: -0.195 (inactive) | z-score [17]: -0.975 | z-score [18]: 0.902 (inactive) | z-score [19]: 0.594 (inactive) | z-score [20]: -0.00689

C=C(CC1(C(C)NP(=O)(c2ccccc2)c2ccccc2)CC1)c1ccccc1 (stereo not given)
composite z-score [1]: 0.41 | z-score [2]: -2.48 (inactive) | z-score [3]: -0.917 (inactive) | z-score [4]: 0.0109 (inactive) | z-score [5]: 1.49 (inactive) | composite z-score [6]: 0.416 | composite z-score [7]: 0.122 | composite z-score (Torsin-1A (Homo sapiens) [8]): -1.03 | composite z-score (Torsin-1A (Homo sapiens) [9]): 0.0087 | composite z-score [10]: 0.0881 | z-score [11]: -1.67 (inactive) | composite z-score [12]: 0.603 | z-score [13]: 2.42 (inactive) | z-score [14]: 0.809 (inactive) | z-score [15]: 0.512 (inactive) | z-score [16]: 1.03 (inactive) | z-score [17]: 0.984 | z-score [18]: -0.412 (inactive) | z-score [19]: -3.69 (inactive) | z-score [20]: -3.82

CCCc1cc2c(n1Cc1cccc(Cl)c1)C(C)C1CN(C(=O)c3ccccc3)C(C)(C(=O)OC)C21 (stereo not given)
composite z-score [1]: 0.318 | z-score [2]: -2.78 (inactive) | z-score [3]: 0.00978 (inactive) | z-score [4]: 0.0041 (inactive) | z-score [5]: -1.1 (inactive) | composite z-score [6]: 0.78 | composite z-score [7]: 0.138 | composite z-score (Torsin-1A (Homo sapiens) [8]): -0.0514 | composite z-score (Torsin-1A (Homo sapiens) [9]): 1.27 | composite z-score [10]: -0.083 | z-score [11]: -1.69 (inactive) | composite z-score [12]: 0.235 | z-score [13]: 2.02 (inactive) | z-score [14]: 0.676 (inactive) | z-score [15]: 1.22 (inactive) | z-score [16]: 0.153 (inactive) | z-score [17]: -0.46 | z-score [18]: -1.21 (inactive) | z-score [19]: -2.3 (inactive) | z-score [20]: -2.42

CCc1cc2c(nc1CC)CCN(CCC(C)=NOC)C2
composite z-score [1]: 0.148 | z-score [2]: -0.295 (inactive) | z-score [3]: -1.01 (inactive) | z-score [4]: 1.82 (inactive) | z-score [5]: -0.26 (inactive) | composite z-score [6]: 0.496 | composite z-score [7]: -0.0645 | composite z-score (Torsin-1A (Homo sapiens) [8]): 1.23 | composite z-score (Torsin-1A (Homo sapiens) [9]): 1.57 | composite z-score [10]: 1.05 | z-score [11]: -1.88 (inactive) | composite z-score [12]: 0.393 | z-score [13]: 1.69 (inactive) | z-score [14]: 1.29 (inactive) | z-score [15]: 0.194 (inactive) | z-score [16]: 0.612 (inactive) | z-score [17]: 0.481 | z-score [18]: -0.0413 (inactive) | z-score [19]: -1.48 (inactive) | z-score [20]: 1.13
